High-throughput results as filed in PubChem BioAssay.
The list is not random: actives were taken first. Their share in the collection is about 15%.
RORgamma inh: blocks mouse ROR gamma transcriptional activity | AID 2551 | Potency, µM (titrated, usually from 53.6 µM), usual class: inhibitors | 310,000 tested, 5.4% active | P51450 | Drosophila S2 Gal4-RORgamma UAS-luciferase reporter, 20 h; also: nearly all actives have a fitted effect of over 60% in size
Target sequence (P51450 whole entry, looked up, the tested form may be a part): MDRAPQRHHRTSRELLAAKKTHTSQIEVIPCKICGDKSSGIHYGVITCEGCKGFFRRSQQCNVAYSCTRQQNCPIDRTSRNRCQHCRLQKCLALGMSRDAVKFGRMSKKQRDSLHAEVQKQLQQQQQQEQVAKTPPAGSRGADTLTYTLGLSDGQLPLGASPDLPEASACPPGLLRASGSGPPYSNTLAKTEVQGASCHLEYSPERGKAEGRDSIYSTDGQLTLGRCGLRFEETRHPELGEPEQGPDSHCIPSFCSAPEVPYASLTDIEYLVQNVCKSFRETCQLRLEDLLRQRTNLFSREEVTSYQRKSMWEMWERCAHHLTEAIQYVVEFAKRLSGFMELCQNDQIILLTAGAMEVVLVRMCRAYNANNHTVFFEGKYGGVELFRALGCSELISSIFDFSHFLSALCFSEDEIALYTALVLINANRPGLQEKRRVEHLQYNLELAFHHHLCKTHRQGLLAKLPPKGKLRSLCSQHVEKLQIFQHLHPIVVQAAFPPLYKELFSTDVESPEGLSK
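Luciferase reporter read in Schneider cells carrying Gal4-RORγ (mouse) and UAS-Photinus luciferase; cells given compound 1 h before 700 uM copper sulfate induction, then incubated 20 h at ambient temperature.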
Gal4-VP16 FLuc: inhibits Gal4-VP16 luciferase reporter, ROR gamma counter-screen | Drosophila S2 Gal4-VP16 UAS-luciferase, luminescence, 20 h | Potency, µM (doses to about 53.6 µM), hits mostly inhibitors | 310,000 tested, 3.5% active | AID 2546;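 also: Gal4-VP16 expression switched on by copper sulfate through the metallothionein promoter; nearly all actives have a fitted effect of over 50% in size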
ELG1 DNA repair: blocks ELG1-dependent DNA repair in HEK293T cells; HEK293T ELG1-luciferase reporter, luminescence, 16 h; DNA damage induced by 5-fluorouridine; Potency, µM (titrated, usually from 46.1 µM), most hits filed as inhibitors; 330,000 tested, 2.3% active; AID 504467; also: nearly all actives have a fitted effect of over 55% in size
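Reporter activity after DNA damage by 5-fluorouridine is monitored. Compound-treated cells incubate 16 hr at 37 °C, then ONE-Glo is added for 30 min before luminescence reading.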
12-LOX inh: ALOX12 (human) lipoxygenase inhibition. P18054. purified 12hLO, xylenol orange hydroperoxide absorbance. Potency, µM (highest dose often 108 µM), hits mostly inhibitors. 580,000 tested, 1.1% active. AID 1671190
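Purified human 12hLO (150 nM final) in 25 mM Hepes, 0.01% Triton X-100, pH 7.0 was preincubated 15 min at room temperature with compound. Then 40 uM arachidonic acid was added, 30 min. Hydroperoxide was read by Fe-XO absorbance ratio 573/405 nm.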
TDP1 cell noCPT: qHTS for Inhibitors of human tyrosyl-DNA phosphodiesterase 1 (TDP1): qHTS in cells in absence of CPT | 420,000 tested, 15% active | AID 686978, 2013 | DT40 Tdp1-/- hTDP1 cells, no CPT, ATP luminescence, 48 h | Potency, µM (series often up to 46.2 µM), most hits filed as inhibitors; also: nearly all actives have a fitted effect of over 55% in size
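Growth of hTDP1-complemented DT40 Tdp1-knockout cells is measured by ATP luminescence after at least 48 hr compound exposure at 37 °C, with DMSO substituting for the 20 nM CPT used in the parallel screen.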
TDP1 cell CPT: DT40-hTDP1 cell growth loss with CPT. Potency, µM (highest dose often 46.2 µM), usual class: inhibitors. chicken DT40 Tdp1-/-;hTDP1 cells + 20 nM CPT, ATP luminescence, 48 h. 420,000 tested, 12% active; also: nearly all actives have a fitted effect of over 55% in size
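Chicken DT40 Tdp1-/- cells complemented with human TDP1, 400 cells/well, exposed to compounds plus 20 nM camptothecin for at least 48 h at 37 C; viability read as ATP content by CellTiter-Glo luminescence.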
Hits are given with their value; – = inactive; ? = inconclusive; · = no result shown; [ ] = another dose, or the depositor's remark. Calls follow the shape of the dose curve; as a rule, active = well fitted curve in the direction sought with a large enough effect; inconclusive = small, poorly fitted or top-dose-only effect, or another doubt; inactive = no such curve, though single readings can be large; an effect the other way counts as inactive or inconclusive.

SMILES	RORgamma inh	Gal4-VP16 FLuc	ELG1 DNA repair	12-LOX inh	TDP1 cell noCPT	TDP1 cell CPT
CN(C)c1ccc(Sc2ccc3nc(N)nc(N)c3c2)cc1	·	·	·	?	0.65µM	1.8µM
CCc1cc(Cn2nc(-c3ccccc3)cc2C(=O)NCc2ccccc2OC)on1	·	·	–	–	21µM	?
O=C(CCN1C(=O)NC2(CCCC2)C1=O)Nc1cccc2cccnc12	·	·	·	–	·	·
COc1ccc(N2CCN(C(=O)/C=C/c3ccco3)CC2)cc1	–	–	–	–	–	–
O=C(CN1C(=O)COc2ccc(S(=O)(=O)N3CCCCCC3)cc21)N1CCN(c2ccc(F)cc2)CC1	·	·	·	–	21µM	23µM
O=C(CCC1CCN(C(=O)[C@H]2C[C@@H]3C=C[C@H]2C3)CC1)N1CCC(Cc2ccccc2)CC1	·	·	·	–	·	·
Cc1ccccc1OCCn1c(CN2CCCCC2)nc2ccccc21	·	·	·	–	·	·
CCN(CC)C(=O)c1sc2c(c1C)c(=O)n(CCc1ccccc1)c(=O)n2Cc1ccc(C)cc1	·	·	·	–	?	20.6µM
O=C(Nc1ccc(Br)cn1)C1CCCN1S(=O)(=O)c1ccccc1 (configuration not stated)	–	–	–	–	?	?
Cc1cccc(C)c1NC(=O)C(c1cccs1)N(Cc1ccco1)C(=O)Cn1nnc2ccccc21 (configuration not stated)	–	–	–	–	10µM	?
N#Cc1ccccc1COC(=O)C(c1ccccc1)c1ccccc1	·	·	·	–	·	·
COc1ccc(/C=N/n2cnc3scc(-c4cccs4)c3c2=O)cc1OC	–	–	?	–	?	18µM
COCCNC(=S)NNC(=O)CSCc1ccc(Cl)cc1Cl	10µM	–	?	–	?	–
CC(=O)Nc1cccc(C(=O)Nc2ccccc2N2CCOCC2)c1	–	–	?	–	26µM	?
O=C(NCCc1c[nH]c2ccccc12)c1ccccc1OC(F)F	·	·	·	–	·	·
CCC(=O)Nc1cccc(-c2cn3c(C)csc3n2)c1	·	·	·	–	–	–
CC(C)(C)c1ccc2c(c1)C(=O)c1ccccc1C2=O	–	–	?	–	?	?
CCCCN1CC[C@H]2C=CC[C@@H](C(=O)Nc3ccc(Cl)c(C(F)(F)F)c3)[C@H]2C1=O	·	·	·	–	10µM	?
Cc1cccc(C)c1NC(=S)NCCc1ccc(O)c(O)c1	7.9µM	?	?	35µM	13µM	16µM
O=C(COc1ccc(F)cc1)NCc1ccc2c(c1)CCN2C(=O)c1ccccc1	·	·	·	–	–	–
CC(c1ccncn1)N(C)Cc1nc(-c2ccc(C(F)(F)F)cc2)no1 (configuration not stated)	3.16µM	7.08µM	–	–	?	18.4µM
Cc1onc(-c2c(F)cccc2Cl)c1C(=O)NC1CCCCCC1	–	–	–	?	29µM	?
C=C1C=C(C(F)F)n2ncc(C(=O)NCc3ccccc3OC)c2N1	·	·	·	·	?	10µM
O=C(CCN1C(=O)c2ccccc2S1(=O)=O)Nc1cccc(C(=O)O)c1	·	·	·	–	·	·
C=CCNC(=S)N/N=C/c1ccc(-c2cc(Cl)ccc2Cl)o1	–	–	–	–	?	?
SMILES	RORgamma inh	Gal4-VP16 FLuc	ELG1 DNA repair	12-LOX inh	TDP1 cell noCPT	TDP1 cell CPT
Oc1c(Br)cc(Br)cc1C=Nc1cccnc1	–	–	–	?	20.6µM	?
COc1cc(-c2c(C#N)c(N)nc3c2CCCC3)ccc1O	–	–	–	–	16µM	15µM
COc1ccc2c(c1)CCc1c(C(=O)Nc3ccc(OC)c(OC)c3)noc1-2	1.4µM	?	–	–	?	?
CCn1c(CO)nnc1C1CC(NC(=O)c2oc3cc(OC)ccc3c2C)C1 (configuration not stated)	·	·	·	–	·	·
Cn1cccc1/C=C1\CCC/C(=C\c2cccn2C)C1=O	?	–	?	?	29.1µM	?
O=C(N/N=C/c1c[nH]c2ccccc12)c1csc2ccccc12	·	·	·	–	·	·
